# Assay results reported in PubChem BioAssay (NCATS).
# “And” between values parts separate entries of the source, which are not always exact repeats. Equal entries are not always repeated. Inconclusive results are not listed. Some compounds were tested as several samples or in several runs, with calls that do not always agree. The source made the active and inactive calls. The call rests on the fitted dose curve; in most records, active means well fitted curve in the direction sought with a large enough effect; inconclusive means small, poorly fitted or top-dose-only effect, or another doubt; inactive means no such curve, though single readings can be large; an effect the other way counts as inactive or inconclusive.
# Key:
# [1] = Viability qHTS for spleen associated tyrosine kinase inhibitor (SYKi) naive MV4-11 cells (AID 1963823); conditions: MV4-11 AML viability, CellTiter-Glo luminescence, 72 h; series mostly up to 45 µM; further: nearly all actives have a fitted effect of over 40% in size
# Procedure, shortened: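 In this viability screen, compounds acted on SYK inhibitor naive MV4-11 cells for three days (72 hr, 37 C). Remaining viable cells were measured by CellTiter-Glo luminescence following a 10 min room-temperature development.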
# [2] = Viability qHTS for spleen associated tyrosine kinase inhibitor (SYKi) drug resistant MV4-11 cells (AID 1963824); conditions: SYKi-resistant MV4-11 viability, CellTiter-Glo, 72 h; series mostly up to 45 µM; further: nearly all actives have a fitted effect of over 35% in size
# Procedure, shortened: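 CellTiter-Glo luminescence, read 10 min after reagent addition, reports viability after a 72 hr compound exposure. Cells are an MV4-11 line made resistant to SYK inhibition, seeded at 500 per well onto compound-containing plates.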
# [3] = Quantitative highthroughput screen to assess conditional lethalithy of NOMO1 cells grown in RPMI1640 with untreated serum (RPMI+s) (AID 1963876); conditions: NOMO1 AML cells in RPMI+serum, CellTiter-Glo viability, 48 h; series mostly up to 45.8 µM; further: nearly all actives have a fitted effect of over 35% in size;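 on Viability: 100% = DMSO wells and 0% = empty wells without cells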
# Procedure, shortened: (§1)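 Each medium arm—HPLM with 10% dialyzed FBS, or RPMI1640 with 5 mM glucose and 10% untreated or dialyzed FBS—was screened against an 11-point, 3-fold compound titration for 48 h at 37 °C, with CellTiter-Glo luminescence as endpoint.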
# [4] = Quantitative highthroughput screen to assess conditional lethalithy of NOMO1 cells grown in RPMI1640 with dialyzed fetal bovine serum (RPMI+ds) (AID 1963877); conditions: NOMO1 in RPMI+dialyzed FBS viability, ATP luminescence, 48 h; series mostly up to 45.8 µM; further: nearly all actives have a fitted effect of over 30% in size;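 on Viability: 100% = DMSO control wells and 0% = empty wells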
# Procedure, shortened: as §1
# [5] = Quantitative highthroughput screen to assess conditional lethalithy of SEM cells grown in Human Plasma-Like Medium with dialyzed fetal bovine serum (HPLM+ds) (AID 1963882); conditions: SEM B-ALL cells in HPLM+ds, CellTiter-Glo viability, 48 h; series mostly up to 45.8 µM; further: nearly all actives have a fitted effect of over 35% in size
# Procedure, shortened: as §1
# [6] = Quantitative highthroughput screen to assess conditional lethalithy of SEM cells grown in RPMI1640 with unreated serum (RPMI+s) (AID 1963883); conditions: SEM B-ALL cells, CellTiter-Glo viability, 48 h; series mostly up to 45.8 µM; further: nearly all actives have a fitted effect of over 35% in size;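 on Viability: 100% = DMSO wells and 0% = empty wells without cells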
# Procedure, shortened: as §1
# [7] = Cellular viability qHTS for adrenocortical cancer (ACC) cell line SW-13 (AID 1963989); conditions: SW-13 ACC cells viability, CellTiter-Glo, 48 h; activity (max response): stronger effect = lower value; further: nearly all actives have a fitted effect of over 65% in size;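 on activity (max response): cells grown in serum-free medium with ITS supplement; on the % scale 0 is the no-effect control and ±100 the full control effect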
# Procedure, shortened: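 Luminescent ATP read-out (CellTiter-Glo, 20 min at room temperature) measured metabolically competent SW-13 cells after 48 h compound treatment. Final concentrations spanned up to 46 uM; bortezomib served as positive control.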
# [8] = Cellular viability qHTS for adrenocortical cancer (ACC) cell line NCI-H295R (AID 1963990); conditions: CellTiter-Glo ATP luminescence, 48 h; series mostly up to 46.1 µM; further: nearly all actives have a fitted effect of over 60% in size
# Procedure, shortened: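 IC50 and maximal efficacy derive from four-parameter logistic modelling of titration curves, with reads scaled between DMSO-only wells (0%) and doxorubicin hydrochloride (100% inhibition). Compounds spanned up to 46 uM over 48 h.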
# [9] = Quantitative highthroughput screen to assess conditional lethalithy of P12 Ichikawa cells grown in RPMI1640 with dialyzed fetal bovine serum (RPMI+ds) (AID 1963880); conditions: ATP luminescence, 48 h; Potency: P12-Ichikawa viability; series mostly up to 45.8 µM; further: nearly all actives have a fitted effect of over 35% in size;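 on Viability: 100% = DMSO wells and 0% = empty wells on each plate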
# Procedure, shortened: as §1
# [10] = Quantitative highthroughput screen to assess conditional lethalithy of P12 Ichikawa cells grown in RPMI1640 with untreated serum (RPMI+s) (AID 1963881); conditions: ATP luminescence, 48 h; Potency: viability; series mostly up to 45.8 µM; further: nearly all actives have a fitted effect of over 35% in size;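 on Viability: 100% = DMSO wells and 0% = empty wells without cells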
# Procedure, shortened: as §1
# [11] = Quantitative highthroughput screen to assess conditional lethalithy of NOMO1 cells grown in Human Plasma-Like Medium with dialyzed fetal bovine serum (HPLM+ds) (AID 1963878); conditions: NOMO1 AML cells in HPLM+ds, CellTiter-Glo viability, 48 h; series mostly up to 45.8 µM; further: nearly all actives have a fitted effect of over 35% in size;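 on Viability: 100% = DMSO wells and 0% = empty wells on each plate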
# Procedure, shortened: as §1
# [12] = Quantitative highthroughput screen to assess conditional lethalithy of P12 Ichikawa cells grown in Human Plasma-Like Medium with dialyzed fetal bovine serum (HPLM+ds) (AID 1963879); conditions: ATP luminescence, 48 h; Potency: viability; series mostly up to 45.8 µM; further: nearly all actives have a fitted effect of over 35% in size
# Procedure, shortened: as §1
# [13] = Quantitative highthroughput screen to assess conditional lethalithy of SEM cells grown in RPMI1640 with dialyzed fetal bovine serum (RPMI+ds) (AID 1963884); conditions: SEM B-ALL cells, RPMI+dialyzed FBS, CellTiter-Glo viability, 48 h; series mostly up to 45.8 µM; further: nearly all actives have a fitted effect of over 35% in size;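 on Viability: 100% = DMSO control wells and 0% = empty wells without cells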
# Procedure, shortened: as §1
# Potency means the concentration at half of the fitted maximal effect.
Compound,Potency [1],Potency [2],Potency [3],Potency [4],Potency [5],Potency [6],Potency [7],Potency [8],Potency [9],Potency [10],Potency [11],Potency [12],Potency [13],activity (max response) [7]
CC(C)c1cc(-c2n[nH]c(=O)n2-c2ccc3c(ccn3C)c2)c(O)cc1O,9.2 nM (active) and 9.3 nM (active),11.6 nM (active) and 16.6 nM (active),118 nM (active),93.5 nM (active),74.3 nM (active),59 nM (active),0.282 µM (active),12.6 nM (active),–,–,–,–,–,–
CC(C)[C@@H](CS(=O)(=O)C(C)C)N1C(=O)[C@@](C)(CC(=O)O)C[C@H](c2cccc(Cl)c2)[C@H]1c1ccc(Cl)cc1,18.6 µM (active),14.6 µM (active) and 16.6 µM (active),1660 nM (active),2090 nM (active),–,295 nM (active),–,–,1170 nM (active),933 nM (active),–,–,–,–
CCCCCCCCCCCCCCCCCCCCCCO,inactive,inactive,inactive,–,inactive,inactive,–,inactive,inactive,inactive,inactive,inactive,inactive,-13.9% (inactive)
Cn1cc(CNCC2CCN(c3ncc(C(=O)NO)cn3)CC2)c2ccccc21,0.0661 µM (active),16.6 nM (active),372 nM (active),–,132 nM (active),148 nM (active),1.26 µM (active),794 nM (active),372 nM (active),235 nM (active),296 nM (active),264 nM (active),132 nM (active),–
c1cc(-c2cnn3cc(-c4ccc(OCCN5CCCCC5)cc4)cnc23)ccn1,0.0206 µM (active),20.6 nM (active) and 20.9 nM (active),inactive,inactive,inactive,inactive,11.2 µM (active),12600 nM (active),inactive,–,–,–,inactive,–
NC(=O)c1ccc2nc(-c3ccc(Oc4ccc(Cl)cc4)cc3)[nH]c2c1,5.17 µM (active),2.95 µM (active) and 8.2 µM (active),inactive,inactive,–,–,28.2 µM (active),25100 nM (active),inactive,–,–,inactive,–,–
CC(C)c1cc(C(C)C)c(CC(=O)NS(=O)(=O)Oc2c(C(C)C)cccc2C(C)C)c(C(C)C)c1,11.6 µM (active),4680 nM (active),inactive,–,inactive,inactive,–,–,inactive,inactive,inactive,inactive,–,-25.2% (inactive)
COc1ccc(-n2nc(C(N)=O)c3c2C(=O)N(c2ccc(N4CCCCC4=O)cc2)CC3)cc1,inactive,inactive,118 nM (active),235 nM (active),inactive,inactive,–,inactive,2960 nM (active),2640 nM (active),–,–,–,-9.7% (inactive)
O=C(c1ccc(OCCN2CCCCC2)cc1)c1c(-c2ccc(O)cc2)sc2cc(O)ccc12,14.8 µM (active) and 16.4 µM (active),13.3 µM (active) and 16.6 µM (active) and 10.3 µM (active),inactive,inactive,–,inactive,20.6 µM (active) and 25.1 µM (active),–,–,–,–,–,–,–
Clc1ccc(C(Cn2ccnc2)OCc2ccsc2Cl)c(Cl)c1 (stereo unspecified),8.33 µM (active),9340 nM (active),inactive,–,–,–,18.4 µM (active),31600 nM (active),–,–,inactive,–,–,–
CCC(C)(C)C(=O)O[C@H]1C[C@@H](C)C=C2C=C[C@H](C)[C@H](CC[C@@H]3C[C@@H](O)CC(=O)O3)[C@H]21,8.41 µM (active) and 9.34 µM (active),2.99 µM (active) and 3.72 µM (active),20900 nM (active),–,–,–,–,inactive and 17.8 µM (active),–,14800 nM (active),18700 nM (active),–,–,–
CC1(CN2CCC(n3c(=O)[nH]c4ccccc43)CC2)OCc2ccccc2-n2cccc21 (stereo unspecified),16.6 µM (active),21.1 µM (active) and 10.3 µM (active) and 14.8 µM (active),inactive,–,–,–,20.6 µM (active) and 25.1 µM (active),23100 nM (active),inactive,inactive,inactive,inactive,inactive,–
COC(c1ccccc1)(c1ccccc1)[C@H](Oc1nc(C)cc(C)n1)C(=O)O,inactive,inactive,inactive,–,–,–,–,inactive,–,–,inactive,–,–,2.42% (inactive) and -1.06% (inactive)
O=C(C1CCCCC1)N1CC(=O)N2CCc3ccccc3C2C1 (stereo unspecified),inactive,inactive,inactive,–,–,332 nM (active),–,inactive,–,–,inactive,–,–,-9.94% (inactive) and -6.75% (inactive)
N#CC[C@H](C1CCCC1)n1cc(-c2ncnc3[nH]ccc23)cn1,8.2 µM (active),20600 nM (active),14800 nM (active),–,–,–,–,–,–,–,7430 nM (active),–,–,-17.5% (inactive)
CN1CCC(COc2cnc(-c3cccc(Cn4nc(-c5cccc(C#N)c5)ccc4=O)c3)nc2)CC1,7.42 µM (active) and 8.2 µM (active),7.42 µM (active) and 13 µM (active),inactive,–,inactive,–,–,25100 nM (active),inactive,inactive,inactive,inactive,inactive,–
COc1cc2nccc(Oc3ccc(NC(=O)Nc4ccc(F)cc4F)c(F)c3)c2cc1OC,0.0231 µM (active),51.7 nM (active),inactive,–,–,209 nM (active),–,–,–,–,inactive,23500 nM (active),–,-11.6% (inactive)
CN(C)c1ccc(C(=O)NCCCCCCC(=O)NO)cc1,0.833 µM (active),742 nM (active),2960 nM (active),–,1320 nM (active),1320 nM (active),4.47 µM (active),1410 nM (active),–,1480 nM (active),2640 nM (active),1480 nM (active),1180 nM (active),–
